Rows were chosen to be rich in hits. Some 19% of all compounds tested hit in one or more screens of this group.
HT1080-NT tox = kills 2HG-producing HT-1080-NT fibrosarcoma cells; Potency, µM (top dose mostly 46.1 µM), for inactives: top-dose activity, negative = less viability, actives largely listed as cytotoxic; hit rate 1.6% among 360,000; HT-1080-NT fibrosarcoma viability, CellTiter-Glo ATP luminescence, 48 h;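 note: NT is the 2HG producing partner of a matched IDH1 knockdown line; potency is the fitted concentration of half-maximal effect; 0% = DMSO-treated cells and -100% = media-only wells without cells; nearly all actives have a fitted effect of over 55% in size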
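Toxicity toward the 2HG-producing NT line was scored as %Activity, normalised to DMSO and no-cell wells, from CellTiter-Glo luminescence after 48 hours' treatment.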
DT40 TDP1 CPT = DT40-hTDP1 cell growth loss with CPT | chicken DT40 Tdp1-/-;hTDP1 cells + 20 nM CPT, ATP luminescence, 48 h | Potency, µM (highest dose often 46.2 µM), inactives show at the highest dose activity change, negative = growth inhibition, most hits filed as inhibitors | hit rate 12% among 420,000 | AID 686979; note: potency is the fitted concentration of half-maximal effect; nearly all actives have a fitted effect of over 55% in size
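Chicken DT40 Tdp1-/- cells stably complemented with human TDP1 were seeded at 400 cells/well in medium containing 20 nM camptothecin, exposed to pin-transferred compounds, and grown at 37 °C for at least 48 hr. Viability was read as ATP luminescence.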
uPA generation = cell surface uPA generation inhibition | cell surface uPA generation assay, qHTS | Potency, µM (top dose mostly 38.3 µM), inactives show at the highest dose activity change, negative = inhibition, actives largely listed as inhibitors | hit rate 0.31% among 330,000; active = well fitted inhibition curve with a large enough effect; inconclusive = small, poorly fitted or top-dose-only effect; inactive = no such curve, though single readings can be large or run the other way; tested in mouse RAW 264.7 cells; note: potency is the fitted concentration of half-maximal effect; nearly all actives have a fitted effect of over 55% in size
IL1B secr inh = blocks inflammasome-driven IL-1 beta release; THP-1 LPS/ATP IL-1B secretion, AlphaLISA, 16 h; stronger effect = lower value; activity change, % at 57.5 µM; hit rate 4.7% among 360,000; AID 743279; in the data active = activity change below about -50%; inconclusive = mostly about -30% to -49%
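THP-1 cells pretreated 1 hr with compounds (up to 57.5 uM final), then stimulated with LPS (250 ng/mL final) plus ATP (1.25 mM final); secreted IL-1B measured by AlphaLISA after 16 hr, decreased signal indicating inhibition.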
HT1080 IDH1KD tx = HT-1080 IDH1 knockdown cell toxicity (counter line); HT-1080 IDH1 knockdown viability, ATP luminescence, 48 h; Potency, µM (doses to about 46.1 µM), for inactives: top-dose activity, negative = toxicity, usual class: cytotoxic; hit rate 2% among 360,000;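 note: potency is the fitted concentration of half-maximal effect; 0% = DMSO wells and -100% = cell-free medium wells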
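In this qHTS, HT-1080 cells depleted of IDH1 are exposed for 48 h at 37 °C to compound titrations. Toxicity is scored from CellTiter-Glo luminescence, with DMSO as full viability and medium alone as none.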
TDP1 cell noCPT = qHTS for Inhibitors of human tyrosyl-DNA phosphodiesterase 1 (TDP1): qHTS in cells in absence of CPT; DT40 Tdp1-/- hTDP1 cells, no CPT, ATP luminescence, 48 h; Potency, µM (series often up to 46.2 µM), for the others: top-dose activity change, negative = growth inhibition, usual class: inhibitors; hit rate 15% among 420,000; AID 686978, 2013; note: potency is the fitted concentration of half-maximal effect; nearly all actives have a fitted effect of over 55% in size
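No-CPT arm: Tdp1-/-;hTDP1 DT40 cells (400/well) plus compounds, incubated ≥48 hr at 37 °C. Readout CellTiter-Glo luminescence.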
* hit, by the source's call; ? = inconclusive; · = no result shown; [ ] = dose if it differs, or a comment. Unless noted, calls come from the whole dose curve; as a rule, active = well fitted curve in the direction sought with a large enough effect; inconclusive = small, poorly fitted or top-dose-only effect, or another doubt; inactive = no such curve, though single readings can be large; an effect the other way counts as inactive or inconclusive. Unless noted, % is set by controls: 0 for no effect and ±100 for the full control effect.

SMILES	HT1080-NT tox	DT40 TDP1 CPT	uPA generation	IL1B secr inh	HT1080 IDH1KD tx	TDP1 cell noCPT
CCCCN(C)CCNC(=O)Cn1ncc2c([nH]c3ccccc32)c1=O	·	1%	·	·	·	0%
CC1(C)Cc2nc3sc4c(SCC(=O)NCc5ccco5)ncnc4c3cc2CO1	?	2.1µM*	-8%	0	2.6µM*	2.3µM*
CN1CCN(Cc2nc3c(c(=O)n(C)c(=O)n3C)n2CCCc2ccccc2)CC1	6%	-8%	-1%	-2	2%	-14%
CCOc1ccc(C(=O)N2CCC(c3ccncc3)CC2)cc1	·	13µM*	·	·	·	?
O=C(Cc1ccc(Br)cc1)NCCc1ccc(F)cc1	-12%	1%	2%	-17	-25%	-3%
COc1cc(NC(=O)c2nc(-c3ccncc3)no2)cc(OC)c1OC	·	-28%	·	·	·	?
CC(C)c1csc(CN2CCC(C(=O)Nc3cccc(-c4ccco4)c3)CC2)n1	-5%	?	·	-28	-15%	18µM*
O=C(CCCn1c(SCc2cccc(F)c2)nc2ccccc2c1=O)NCC1CCCO1 (configuration not stated)	3%	?	-9%	-79*	1%	?
CC1=C(C(=O)N2CCCCCC2)CC(CC(=O)NC2CCCC2)C(=O)N1Cc1ccc(C(C)(C)C)cc1 (configuration not stated)	-5%	?	·	-73*	?	?
O=c1c(-c2ccccc2)c(-c2ccccc2)oc2cc(O)cc(O)c12	?	-19%	-9%	-15	-18%	?
Cc1c(C(=O)Nc2nc(-c3ccccn3)cs2)oc2ccccc12	?	5.2µM*	?	181	?	3.7µM*
CCOc1ccccc1OCCCn1c(-c2ccc(Cl)cc2)nc2ccccc2c1=O	·	-13%	·	·	·	5%
CCOc1ccccc1CNC(=O)CCn1cccn1	·	-18%	·	·	·	-9%
Cc1cc(C(=O)CSc2n[nH]c(N)n2)c(C)n1-c1ccc2c(c1)OCO2	-3%	?	-2%	-11	-12%	23µM*
CCOC(=O)C(CC)n1nnc2sc(-c3ccccc3)cc2c1=O (configuration not stated)	·	26µM*	·	·	·	15µM*
CC1C(=O)N(Cc2cn(Cc3ccco3)nn2)CCS(=O)(=O)N1Cc1ccc(-c2ccccc2)cc1 (configuration not stated)	-22%	?	·	-20	-13%	18µM*
CCN1C(=O)[C@H]2[C@@H](c3ccc(-c4ccc(Cl)c(Cl)c4)cc3)N3CCCC[C@@]3(C(=O)OC)[C@H]2C1=O	0%	10µM*	5%	15	29%	6.5µM*
COc1ccc(Nc2nc(NCc3ccco3)nc(N3CCOCC3)n2)cc1	-13%	?	6%	-57*	-11%	?
CCOC(=O)N1CCc2c(sc(NCc3ccc(N(C)C)cc3)c2C(=O)Nc2ccccc2OCC)C1	·	?	·	·	·	8.2µM*
Cc1ccc(-c2cc(C(F)F)n3ncc(C(=O)N4CCN(c5cccc(C)c5C)CC4)c3n2)cc1	8%	?	-5%	8	13%	18µM*
COc1cc(/C=N/NC(=O)c2cccc(C(=O)N/N=C/c3ccc(O)c(OC)c3)n2)ccc1O	0%	0%	-1%	8	-16%	-17%
N#Cc1cc2c(nc1SCc1ccccc1)CCCCC2	6%	18µM*	0%	15	6%	21µM*
CCN(CC)S(=O)(=O)c1ccc(C(=O)Nc2nnc(CSC)o2)cc1	10%	9%	-6%	-4	6%	24%
COC(=O)c1sc(NC(=O)c2cc(C)on2)nc1C	13%	-13%	1%	-2	4%	20%
COC(=O)CC1C(C)(C)C(=O)C2CC3C4=CC(=O)OC(c5ccoc5)[C@]4(C)CCC3[C@@]1(C)C2=O (some centres not stated)	·	2%	·	·	·	-5%
SMILES	HT1080-NT tox	DT40 TDP1 CPT	uPA generation	IL1B secr inh	HT1080 IDH1KD tx	TDP1 cell noCPT
NS(=O)(=O)c1cccc(NC(=O)c2ccno2)c1	6%	1%	-4%	12	4%	24%
Cc1ccc(NC(=O)COc2ccc(N(C)C(=O)C(C)(C)C)cc2)cc1S(=O)(=O)N1CCCCC1	-18%	8.2µM*	?	-7	-14%	2.3µM*
CCC(=O)C1=C(c2ccc(F)cc2)N(C(=O)CC)n2cnnc2S1	·	18µM*	·	·	·	13µM*
O=C1Nc2ccc(Br)cc2/C1=C/C(=O)c1ccccc1	?	5.8µM*	-5%	-103*	?	4.6µM*
NS(=O)(=O)c1ccc(Nc2nc(-c3ccc(O)cc3O)cs2)cc1	16%	-4%	-1%	-57*	21%	-8%
CC1(C(=O)NS(=O)(=O)c2ccccc2Cl)CCN1C(=O)CCC1CCCC1 (configuration not stated)	0%	-8%	·	9	20%	-3%
C/C(=N\NC(=O)c1nnn(-c2nonc2N)c1CN1CCc2ccccc21)c1ccccc1O	-12%	6.5µM*	?	93	0%	6.5µM*
CCOC(=O)N1CCN(S(=O)(=O)c2ccc([N+](=O)[O-])cc2)CC1	-6%	-1%	0%	-6	8%	2%
CC(C(=O)Nc1ccccc1)n1nnc2sc3c(c2c1=O)CCCC3 (configuration not stated)	·	?	·	·	·	-89%
Cc1ccccc1-c1cnc(C(O)c2ccc(Cl)c(F)c2)[nH]1 (configuration not stated)	-20%	29µM*	·	-62*	-15%	-23%
COCCn1c(SCc2ccc(OC)c(F)c2)nc2ccccc2c1=O	-28%	16µM*	-6%	?	-26%	21µM*
CCOc1ccccc1N(C)C(=O)c1c2c(nc3ccccc13)C(=O)N(C1CCCCC1)C2	·	16µM*	·	·	·	?
CN(CCO)C(=O)c1cn(C2CCN(Cc3ccc4ccccc4c3)CC2)nn1	·	16%[9.04 µM]	·	·	·	-9%
COc1ccc(C(=O)N2CCN(c3ccc(NC(=O)Cc4ccccc4)cc3)CC2)cc1	-16%	?	2%	1	-16%	?
CC1O[C@@H](O[C@H]2C(Oc3cc(O)c4c(c3)OC(c3ccc(O)cc3)CC4=O)OC(CO)C(O)C2O)C(O)C(O)C1O (some centres not stated)	·	2%	·	·	·	-3%
Clc1ccccc1OCCN1CCCCC1	14%	-12%	3%	-2	?	-10%
Cc1c(Cl)c([N+](=O)[O-])nn1CCCC(=O)Nc1cc(Oc2ccccc2)cc([N+](=O)[O-])c1	-1%	21µM*	4%	21	0%	?
CCCN1CCN(CC2=C(C(=O)OCC)C(c3ccc(Cl)cc3)NC(=O)N2)CC1 (configuration not stated)	·	26µM*	·	·	·	26µM*
COc1ccc(N2CC(C(=O)N3CCN(c4ccccc4)CC3)CC2=O)cc1 (configuration not stated)	6%	-28%	-2%	-1	2%	?

Source: PubChem BioAssay (National Center for Advancing Translational Sciences (NCATS))
